The full ranking holds about 24,000 sequences; the median of “enrichment r” is about 0.99, and the highest 2% start at about 3.7. The sample holds the highest values, similar sequences and a random draw of the others, so the mix is not that of the screen.
T1: UNK ZnF1-3 (human, UniProt Q9C0B0 31-174)
T1 sequence: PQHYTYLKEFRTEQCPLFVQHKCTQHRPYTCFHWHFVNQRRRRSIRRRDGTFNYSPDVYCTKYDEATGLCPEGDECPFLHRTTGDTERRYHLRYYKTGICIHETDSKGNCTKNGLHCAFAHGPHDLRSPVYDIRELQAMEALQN

B1: chr4:25749455:25749456:-_ENSG00000091490_ENST00000264868|hu_hu|hu_hu_hu_mus_False|8_68 (ssRNA)
RNA: GGGAGUUCUACAGUCCGACGAUCGCACUAUGACCUCUAGAAAAAUCCACAGGGGGAAAAAAUGUAAACCAAUUUACAAUGUUAUCGCCUUCCCUGUGUGUGGAGUGUUUGUCUCAAGGCUCCUUCUUGCCUUAUAAUUUGGGACAACAGAGGAUUGAGCAUCA
B2: chr16:11966626:11966627:-_ENSG00000103342_ENST00000563468|hu_hu|FALSE|FALSE (ssRNA)
RNA: GGGAGUUCUACAGUCCGACGAUCUUGUAACAUGUGCACACACACUCGCACACUCAGAAUGAUCUGCCUGGGGGAAAAAUACUAAAUAUGCCUAAGGGGAAAAUGAAAAAUAAAAAAAUUCCUGUAGGUUUUCAUUAUUGUAGGCAACAGAGGAUUGAGCAUCA
B3: chr4:144460044:144460045:+_ENSG00000153147_ENST00000283131|hu_mus|hu_hu_hu_mus_False|18_68 (ssRNA)
RNA: GGGAGUUCUACAGUCCGACGAUCACGGUCCAUAGCCUGAAGAUCAACUUGCGGAUUCCAAUCUGAGUCAUACAAAAUGACUACAUCAGCAGUUGCAAGAUUGAUGCCCAGACCACCAGCACGCGUGCUUAGCAUAAAUACAAACAACAGAGGAUUGAGCAUCA
B4: 47062174_47062422_1437_CDS_ENSG00000130985_ENST00000335972|human|control|control (ssRNA)
RNA: GGGAGUUCUACAGUCCGACGAUCGACCUCUUUGUCCUCAGGGAGACACUCAAGGGCAUCAAAGUAUAGCCACUGCAUGAUGGGCAUGAACUUCCCGGAGCAGGCCUUCAUGACUUCCUGGGCAGCCAGGCCCCCAAUGAAGGCCAACAGAGGAUUGAGCAUCA
B5: chr6:30691630:30691631:+_ENSG00000196230_ENST00000327892|hu_hu|FALSE|FALSE (ssRNA)
RNA: GGGAGUUCUACAGUCCGACGAUCAGCUCGAUACUGCUGGCUUCCACGGCUGGUGAGAGGGGCAAAGCCAGGCAUAAAGAAAUGGAGACGUGGGAAGGGGACCAUGUUGACUGCCAACUUGCGGAGGUCAGCAUUGAGCUGGCCCAACAGAGGAUUGAGCAUCA
B6: 44991723_44991843_1432_CDS_ENSMUSG00000038518_ENSMUST00000173246|mouse|control|control (ssRNA)
RNA: GGGAGUUCUACAGUCCGACGAUCCUGAGCAGACCGAUGCGAAGGGGGAGGUUGGUGGUUGGCAGCAAGUCCCUUGGCAGAGGAAGCCGCAGCCGAGGCGGCCGUGGGCUGAGCCCCUGAAGCCUGUUCUCUCCGGCUGUCUGCCAACAGAGGAUUGAGCAUCA
B7: chr7:133967480:133967481:+_ENSMUSG00000058966_ENSMUST00000079423|mus_mus|FALSE|FALSE (ssRNA)
RNA: GGGAGUUCUACAGUCCGACGAUCAGGGAGUUGGAGGUGAAGAAGGGAUUGCCAAGCCAGAAAGGGAGAGAGAAAGAGGGAGGGGGAGGCACAAAGGGGCCAGGGCGGGGACAGGAUGGGACAAGAGGACCAGUUCAGGGCAAGCAACAGAGGAUUGAGCAUCA
B8: chr2:180329438:180329439:+_ENSMUSG00000049401_ENSMUST00000029087|mus_hu|FALSE|FALSE (ssRNA)
RNA: GGGAGUUCUACAGUCCGACGAUCCUCUGAGGCACUCUGAGGGCCUGGCUCUGUGGGCGGCUGCUCCCGCCGGCUCAGCUCCAGCUUCCUCUUCUUGCUCUCUUUGGGGCUUAAGGGCUCCGGCCUAUCUUCCCCGUGGCCCCCCAACAGAGGAUUGAGCAUCA
B9: 91300164_91300284_179_3pUTR_ENSMUSG00000038459_ENSMUST00000117085|mouse|control|control (ssRNA)
RNA: GGGAGUUCUACAGUCCGACGAUCCCGCCGGGGCGGGCGCGGGGGUCGCCGCGGGAGCGGGCGCGCGCUGCUCGGGCGCCAGCACCGUGUAGGUGGGUUCGGGCGGCAGGAAGGCCAGCUUGGCGGCGAUGCGGCUCGGACAAGCAACAGAGGAUUGAGCAUCA
B10: 132387670_132387790_77_5pUTR_ENSG00000170606_ENST00000304858|human|control|control (ssRNA)
RNA: GGGAGUUCUACAGUCCGACGAUCGGUACUGCAACCGAGAGCGCUGCUCAGGCCGGCUCCGGCUCAGUGGCCGCAGAGGAGGCGCCGGUAGCGGGGGCGGAGAAGAUCUCGAAAGAUCUCGUUGCGACGAGAGCGGAGCCGCAGCAACAGAGGAUUGAGCAUCA
B11: 62352434_62352554_269_CDS_ENSMUSG00000018509_ENSMUST00000018653|mouse|control|control (ssRNA)
RNA: GGGAGUUCUACAGUCCGACGAUCCUGCUCCCCCAGGUCGAGCGCCGACACCGAGGCGGCGGGGGUGACCGCCGGCGGUGGCUCCUCGGCGGCCGCCUCCUGGGCCCGCGGCGGUGGCUUGGGCCGCGGCUUUGCCGACGGCUGCAACAGAGGAUUGAGCAUCA
B12: 86322860_86322980_198_3pUTR_ENSG00000135018_ENST00000376395|human|control|control (ssRNA)
RNA: GGGAGUUCUACAGUCCGACGAUCCUUCCUCCUCCCUGCCCCUUCCCCCACGUCCCUUCGCCGGCGCCGCGCGGAGCACGCCGGGUAACGCGCCUGGCGGCGUCGCCGAGUCAUCCCCGGCUGGCGCGACUUUGAGCUCAGCCUCAACAGAGGAUUGAGCAUCA
B13: 126416003_126416123_291_3pUTR_ENSMUSG00000078429_ENSMUST00000105256|mouse|control|control (ssRNA)
RNA: GGGAGUUCUACAGUCCGACGAUCAGGCGGCCUGCACAGAGGGCGGGCGGGCCAGGCGGCGGCUUCCCCGGUGCCCCCAGCCCCGAUCCCCCGGUGGCAGCUCCGGGCUCCUCAGUUUGGGUCCAACAUGGAGAAUCCGGAGCGCAACAGAGGAUUGAGCAUCA
B14: chr6:35489678:35489679:-_ENSMUSG00000029840_ENSMUST00000031866|mus_hu|FALSE|FALSE (ssRNA)
RNA: GGGAGUUCUACAGUCCGACGAUCAGAAGAUGAGGAGGCGGUGGCAGCAGCAAGCGGAUGCCGCCGGGCGAGAGGGAGGCAGGGCCGCGCGAAGCCGGAGAGGAGAAGAAGAGAAGGAGGGUUAGGCUGCCAGGCGGGCGAGGCCAACAGAGGAUUGAGCAUCA
B15: 98346538_98346658_211_5pUTR_ENSG00000077147_ENST00000371142|human|control|control (ssRNA)
RNA: GGGAGUUCUACAGUCCGACGAUCCAGCCACAGCGCGGCGGCCGCCGCCACGCCAAGAGCGCCAGGCAGCGGCCUCAUCCUCCGCGCCCCUCCGGCCCGGAGCCGGCUCACCGACUCCUCCUCCCGCCGCCGCCUCCUCCGCCGCAACAGAGGAUUGAGCAUCA
B16: chr9:123912698:123912699:+_ENSG00000119397_ENST00000373850|hu_hu|FALSE|FALSE (ssRNA)
RNA: GGGAGUUCUACAGUCCGACGAUCAUGGUGUUCAGGGACGUUGCAAUGCAGCACACCCAUAGGGAUGAAGGGGAUGGAGAAGUUGGGGGGUGGAGGCCCAUACACCAUGGGGGCCCCAGCAGGAGGUGGGCCAUAAACAACAGUCAACAGAGGAUUGAGCAUCA

What follows are binders tested against T1, UNK ZnF1-3 (assay: nsRBNS (natural sequence RNA bind-n-seq); RBNS binding buffer (assumed for nsRBNS): 25 mM Tris pH 7.5, 150 mM KCl, 3 mM MgCl2, 0.01% Triton X-100, 500 ug/ml BSA, 20 U/ml SUPERase-In, 4 C; UNK is unkempt and MSI1 is Musashi-1; names of the RNAs are library labels; protein concentration not given here; high values mean tight binding).

Binder | binding signal [enrichment R]
B1 | 0.719
B2 | 3.28
B3 | 1.01
B4 | 1.06
B5 | 1.75
B6 | 1.39
B7 | 5.53
B8 | 0.81
B9 | 0.777
B10 | 1.09
B11 | 4.47
B12 | 0.759
B13 | 2.26
B14 | 3.69
B15 | 5.42
B16 | 1.48
